Only some compounds are listed: those with a hit (about 19% of all), similar ones and a draw of the others.
HepG2 tox: qHTS for Inhibitors of TGF-b: Cytotox Counterscreen; HepG2 CAGA-GFP viability, ATP luminescence, 18 h; Potency, µM (titrated, usually from 46.1 µM), without a hit: top-dose activity change, negative = cytotoxicity, hits mostly cytotoxic; hit rate 0.76% among 410,000; AID 588856, 2011; also: potency is read from the fitted curve at half-maximal effect
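CellTiter-Glo luminescence gave cytotoxicity after 18 hours at 37 degrees C. The cells were HepG2 CAGA-GFP in 1% FBS DMEM, stimulated with 500 pg/mL TGF-beta after compound addition. %Activity was normalised to no-cell wells (complete cell-killing) and DMSO (no toxicity), and curves were fitted and classified.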
TDP1 cell CPT: qHTS for Inhibitors of human tyrosyl-DNA phosphodiesterase 1 (TDP1): qHTS in cells in presence of CPT; Potency, µM (titrated, usually from 46.2 µM), for the others: top-dose activity change, negative = growth inhibition, hits mostly inhibitors; chicken DT40 Tdp1-/-;hTDP1 cells + 20 nM CPT, ATP luminescence, 48 h; hit rate 12% among 420,000; AID 686979, 2013; also: potency is read from the fitted curve at half-maximal effect; % is scaled to controls: 0 for no effect and ±100 for the full control effect; nearly all actives have a fitted effect of over 55% in size
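Chicken DT40 Tdp1-/- cells stably complemented with human TDP1 were seeded at 400 cells/well in medium containing 20 nM camptothecin, exposed to pin-transferred compounds, and grown at 37 °C for at least 48 hr. Viability was read as ATP luminescence.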
TGFb SMAD3 inh: qHTS for Inhibitors of TGF-b; AID 588855, 2011; HepG2 CAGA-GFP TGF-b/SMAD3 reporter, GFP fluorescence, 18 h; TGF-beta stimulated, 500 pg/mL final; hit rate 1.2% among 410,000; Potency, µM (top dose mostly 46.1 µM), for the others: top-dose activity, negative = inhibition, usual class: inhibitors; also: potency is read from the fitted curve at half-maximal effect; % is scaled to controls: 0 for no effect and ±100 for the full control effect; nearly all actives have a fitted effect of over 65% in size
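Inhibition was scored as loss of TGF-beta-induced (500 pg/mL final, 18 hours, 37 degrees C) GFP in HEPG2 cells carrying a CAGA-GFP reporter, in DMEM with 1% FBS. Well GFP was summed per cell; Activity was normalised to unstimulated and stimulated DMSO wells, then concentration-response fitting.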
S-ASM inh: Inhibitors of Secretory Acid Sphingomyelinase (S-ASM): qHTS; placental ASM, HMU-PC fluorogenic substrate, 60 min; AID 504937, 2011; Potency, µM (titrated, usually from 57.5 µM), for the others: at the highest dose activity change, negative = inhibition, hits mostly inhibitors; hit rate 0.006% among 340,000; Sphingomyelin phosphodiesterase (Homo sapiens), P17405; also: potency is read from the fitted curve at half-maximal effect
Target sequence (P17405 47-631 limits assumed): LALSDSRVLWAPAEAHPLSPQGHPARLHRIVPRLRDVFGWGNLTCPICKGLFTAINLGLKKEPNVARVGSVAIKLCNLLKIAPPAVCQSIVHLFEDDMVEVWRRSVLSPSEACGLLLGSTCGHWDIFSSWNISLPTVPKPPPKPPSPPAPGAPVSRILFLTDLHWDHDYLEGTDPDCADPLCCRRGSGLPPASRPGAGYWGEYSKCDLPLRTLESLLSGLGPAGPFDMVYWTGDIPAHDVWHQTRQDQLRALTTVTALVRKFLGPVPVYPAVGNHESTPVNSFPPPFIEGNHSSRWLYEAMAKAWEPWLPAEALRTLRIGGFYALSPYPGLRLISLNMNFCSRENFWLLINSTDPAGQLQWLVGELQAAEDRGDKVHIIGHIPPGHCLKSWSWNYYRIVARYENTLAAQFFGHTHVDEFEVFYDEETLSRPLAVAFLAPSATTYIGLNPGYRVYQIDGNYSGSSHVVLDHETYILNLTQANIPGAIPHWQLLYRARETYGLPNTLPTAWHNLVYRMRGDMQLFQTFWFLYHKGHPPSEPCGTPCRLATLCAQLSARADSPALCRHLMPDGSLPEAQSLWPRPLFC
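Fluorogenic HMU-PC substrate (9 uM final) is turned over by placental ASM in 60 min at 37 C after a 10 min compound preincubation. Reaction ended by alkaline stop (pH 10), with fluorescence read at 386/447 nm.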
DT40 TDP1 no CPT: qHTS for Inhibitors of human tyrosyl-DNA phosphodiesterase 1 (TDP1): qHTS in cells in absence of CPT; Potency, µM (highest dose often 46.2 µM), for inactives: at the highest dose activity change, negative = growth inhibition, most hits filed as inhibitors; hit rate 15% among 420,000; DT40 Tdp1-/- hTDP1 cells, no CPT, ATP luminescence, 48 h; AID 686978, 2013; also: potency is read from the fitted curve at half-maximal effect; % is scaled to controls: 0 for no effect and ±100 for the full control effect; nearly all actives have a fitted effect of over 55% in size
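Luminescent ATP content (CellTiter-Glo) served as the growth readout. Knockout chicken DT40 cells expressing human TDP1 were exposed to compounds without camptothecin for a minimum 48 hr at 37 °C.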
IL1B secr inh: qHTS for Inhibitors of Inflammasome Signaling: IL-1-beta AlphaLISA Primary Screen | THP-1 LPS/ATP IL-1B secretion, AlphaLISA, 16 h; hits give low values | activity change, % at 57.5 µM | hit rate 4.7% among 360,000; in the data active = activity change below about -50%; inconclusive = mostly about -30% to -49%; also: % is scaled to controls: 0 for no effect and ±100 for the full control effect
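THP-1 cells pretreated 1 hr with compounds (up to 57.5 uM final), then stimulated with LPS (250 ng/mL final) plus ATP (1.25 mM final); secreted IL-1B measured by AlphaLISA after 16 hr, decreased signal indicating inhibition.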
Numbers without * were called inactive; i = inactive; u = inconclusive; x = no result given; [ ] = another dose, or the depositor's remark. Unless noted, calls follow the shape of the dose curve; as a rule, active = well fitted curve in the direction sought with a large enough effect; inconclusive = small, poorly fitted or top-dose-only effect, or another doubt; inactive = no such curve, though single readings can be large; an effect the other way counts as inactive or inconclusive.

SMILES	HepG2 tox	TDP1 cell CPT	TGFb SMAD3 inh	S-ASM inh	DT40 TDP1 no CPT	IL1B secr inh
COc1ccc(C(C)=O)cc1CSc1nc(NCc2ccccc2)c2ccccc2n1	-5%	u	u	x	23µM*	x
CC(=O)c1cccc(S(=O)(=O)N2CCN(c3nc4cc(C)cc(C)c4cc3C#N)CC2)c1	5%	15µM*	u	93%	u	-25
Cc1ccc(-n2c(C)cc(/C=N/NC(=O)CN(c3ccc(C)cc3C)S(C)(=O)=O)c2C)cc1	-26%	u	-6%	-9%	21µM*	u
O=C(O)c1ccn2c(C(=O)c3ccccc3)c(-c3ccccc3)cc2c1	-54%	0%	0%	6%	-11%	9
Cc1cccc(N2CCN(C(=O)c3c(Cl)cnn3C)CC2)c1C	-26%	u	1%	x	u	-10
[N-]=[N+]=NCCN1CCN(CCc2ccccc2)CCC1=O	2%	3%	8%	7%	-1%	22
CC(C)OCCCN(Cc1ccco1)C(=O)c1cc2c(s1)-c1ccccc1OC2	-17%	x	-21%	x	x	x
CC(=O)CCc1c(C)nc2ccc(C)cc2c1Cl	7%	-8%	4%	4%	5.2µM*	u
O=C(Cn1cc(SCc2c(F)cccc2Cl)c2ccccc21)N1CCCC1	-21%	u	0%	x	7.3µM*	x
O=C(N/N=C/c1cccc([N+](=O)[O-])c1)c1ccc(COc2ccccc2-c2ccccc2)cc1	3%	21µM*	-8%	-4%	23µM*	i
CCC(CO)Oc1cc(NC(=O)c2ccccc2)c2ncn(C(C)C)c2c1 (stereo unspecified)	-2%	u	0%	0%	u	-16
CCCCCCCCCC(=O)N/N=C(\C)c1cccnc1	-45%	u	-4%	-3%	u	2
Cc1cccc2c(N3CCCC3)nc(CNS(=O)(=O)c3ccc4ccccc4c3)nc12	x	2%[9.04 µM]	x	x	u	x
CC(=O)Nc1ccc(-c2ccnc3c2CC(C)(C(=O)Nc2ccc(F)c(Cl)c2)O3)cc1 (stereo unspecified)	0%	u	-27%	x	23µM*	-62*
COc1ccc(NC(=O)CC2C(=O)N(c3ccc(OC)cc3)C(=O)N2CCC2=CCCCC2)cc1 (stereo unspecified)	-12%	u	-1%	x	u	x
CC(C)Cn1c(O)c(/C=C2\C=NN=C2c2ccccc2)sc1=S	-84%	u	u	x	u	-89*
C=Cc1cc2c(cc1O)CCC1C2CCC2(C)C(O)CCC12 (stereo unspecified)	-19%	u	-39%	-8%	16µM*	u
O=C(N/N=C/c1cc(Cl)ccc1O)c1ccc(Br)cc1	-18%	5.2µM*	-16%	3%	5.8µM*	47
CC(=O)N1c2ccc(S(=O)(=O)NCC3CCC(C(=O)Nc4cccc(C)c4C)CC3)cc2CC1C (stereo unspecified)	-29%	u	u	x	21µM*	x
C[n+]1cccc(C(=O)Nc2ccccc2)c1	7%	-3%	4%	0%	20%	22
COC(=O)CC1C(=O)NCCN1C(=O)c1ccc([N+](=O)[O-])cc1 (stereo unspecified)	12%	24%	3%	7%	14%	36
CCc1ccc(CN(C)CC(O)COc2cccc3ccccc23)cc1 (stereo unspecified)	-101%	u	u	-8%	u	-99*
CCC(C)C(=O)Nc1nnc(SCC(=O)N2C(C)CCCC2C)s1 (stereo unspecified)	-25%	-1%	4%	-3%	-27%	26
Clc1ccc(/C=N/Nc2nnc(-c3ncc[nH]3)c3ccccc23)cc1	-34%	u	17%	10%	21µM*	22
COc1ccc(CC2(CO)CCN(Cc3ccc4c(c3)CCO4)CC2)cc1	-12%	-13%	0%	-1%	-28%	u
SMILES	HepG2 tox	TDP1 cell CPT	TGFb SMAD3 inh	S-ASM inh	DT40 TDP1 no CPT	IL1B secr inh
CC(=O)c1ccc(NC(=O)C(C)n2c3ccccc3c3nc(=O)cc(C)n32)cc1 (stereo unspecified)	24%	2%	11%	-2%	3%	-28
COc1ccc(-c2csc(C(C)(O)c3ccccc3)n2)cc1OC (stereo unspecified)	0%	u	2%	x	u	-15
COC(=O)CSc1nc(C)cc(C)c1C#N	7%	-5%	13%	106%	-5%	-11
COc1ccc(CNC(=O)COC(=O)c2c(NC(C)=O)sc(C)c2C)cc1OC	19%	u	-7%	x	23µM*	u
CCCS(=O)(=O)Nc1ccc(N2CCCCC2)c(S(=O)(=O)Nc2ccccc2OC)c1	-22%	u	u	-15%	16µM*	-6
COc1cccc(NC(=O)N2C3CCCC2CC(NC(=O)C(C)(C)C)C3)c1 (stereo unspecified)	1%	-4%	-15%	-2%	10%	2
COc1ccc(/C=C2\SC(=O)N(CCNC(=O)C3=COCCO3)C2=O)cc1	5%	1.3µM*	-3%	x	1.3µM*	15
O=C(O)CCn1ccc2cc(S(=O)(=O)N3CCCCC3)ccc21	-17%	-4%	-6%	x	-24%	x
COc1ccc2cc(CCNC(=O)c3cc4ccccc4o3)c(=O)[nH]c2c1	-13%	21µM*	-11%	-13%	u	-11
CCOc1ccc(CCNC(=O)Cn2nc(CC)n3c(cc4ccccc43)c2=O)cc1	-14%	-20%	-20%	x	u	x

Compound activity from PubChem BioAssay.
